# EWS-Fli block = blocks EWS/Fli oncoprotein-driven transcription; A673 NR0B1-luciferase reporter, viability-normalised; 350,000 tested, 0.67% active; inhibition, % at 12.6 µM;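 active = mean inhibition of at least 50% after viability correction, with every replicate also passing that limit; inconclusive = mean reaches 50% but only one of two replicates passes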;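 note: firefly luciferase signal divided by Alamar Blue viability fluorescence both relative to DMSO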
# GAA850 FXN act = increases GAA850 frataxin promoter reporter activity | activation, % at 6 µM | AID 540364 | 360,000 tested, 0.56% active | HEK293 lucGAA850 FXN promoter luciferase reporter, 24 h; percent of 10 µM SAHA response;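 active = activation above the average of all compounds screened plus 3 SD, cutoff fixed separately per campaign, cut at about 7.5% in these data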
# Env fusion inh = HIV envelope-mediated fusion inhibition. HeLa-JRFL Env/CEM21 cell fusion, luciferase. inhibition, % at 12.3 µM. 360,000 tested, 1.1% active. AID 651610;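 active = mean replicate inhibition score of at least 50 and every replicate individually at or above 50; inconclusive = only one of the two criteria met; inactive = mean below 50 and not all replicates reaching 50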
# PAX8 reporter = PAX8 transcriptional activity inhibition; RMG-I TPO-luciferase reporter, SteadyGlo, 24 h; inhibition, % at 12.6 µM; 360,000 tested, 1.2% active; AID 652154;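 active = mean replicate inhibition at least 60% with every replicate also reaching 60%; inconclusive = only one of the two criteria is met; inactive = mean below 60% and not all replicates reaching 60%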;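 note: luciferase light reporting Pax8 driven TPO promoter activity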
# F508del corr = correctors of CFTR F508del function in bronchial epithelial cells | 350,000 tested, 0.36% active | AID 720511 | CFBE cells, YFP halide quenching; stimulated with forskolin plus potentiator P3; % fluorescence drop versus neutral controls | activity (quench increase), % at 7.58 µM;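 active = mean added fluorescence quench of at least 8% versus neutral control, with both replicates also reaching 8%; inconclusive = only one of the mean or replicate conditions met; inactive = mean below 8% and not both replicates reaching 8%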;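 note: cells transiently co-express mutant CFTR-F508del with the halide-sensitive YFP; corrector assay measuring rescue of mutant channel to the surface after 24 h compound exposure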
# A number is an active result; – = inactive; ? = inconclusive; · = not tested or not shown. Most compounds without a hit are left out; they make up all but 2.5% or so of the library.
SMILES,EWS-Fli block,GAA850 FXN act,Env fusion inh,PAX8 reporter,F508del corr
CN(C)c1ccc(/C=C/c2cc[n+](C)c3ccccc23)cc1,–,–,–,95,–
CC(C)CCn1c(=O)c(C(=O)Nc2ccccc2S(N)(=O)=O)c(O)c2ccccc21,·,–,?,69,·
CCOc1ccc(-c2cc(C)[n+](CCO)c(-c3ccc(OCC)cc3)c2)cc1,–,–,–,92,–
CCOP(=O)(OCC)OCC,–,–,·,·,–
COc1cc(C)c(CNCCc2c[nH]c3ccccc23)cc1C,–,–,81,–,–
CCOc1ccc(N)cc1,–,–,–,–,–
CCC(=O)N1[C@@H]2c3ccc(-c4cccc(F)c4)c(=O)n3C[C@H]1[C@H](CO)[C@H]2C(=O)OC,–,·,·,–,–
CCCNC(=O)[C@H]1[C@H](CO)[C@H]2Cn3c(cccc3=O)[C@@H]1N2CCC,–,·,·,–,–
CCOC(C[n+]1c(-c2ccccc2)cc(C)cc1-c1ccccc1)OCC,–,–,–,67,–
CCOC(=O)C(O)(c1ccc(NC(=S)NC(=O)c2ccc(Cl)cc2Cl)cc1)C(F)(F)F (stereo unspecified),·,–,–,–,·
CCCN1[C@@H]2c3ccc(-c4cccc(OC)c4)c(=O)n3C[C@H]1[C@H](CO)[C@H]2C(=O)OC,–,·,·,·,–
C[n+]1ccc(-c2ccccc2)c2ccccc21,–,–,–,–,–
CC=Cc1ccc2n(c1=O)C[C@H]1[C@H](CO)[C@@H](C(=O)OC)[C@@H]2N1CC1CC1 (mixture of isomers),–,·,·,·,–
O=C(O)[C@H]1[C@H](CO)[C@H]2Cn3c(ccc(-c4cccnc4)c3=O)[C@@H]1N2C(=O)Nc1cc(F)ccc1F,–,·,–,·,·
CC[n+]1c(/C=C/C=C/c2ccc(N(C)C)cc2)sc2ccccc21,–,–,–,80,–
O=c1[nH]c(=O)n(Cc2ccccc2Cl)c(O)c1/C=C1/C=CC=N1,60,–,–,–,–
COc1ccc(C#Cc2ccc([C@H]3[C@@H](CO)N4CCCCN(C(=O)Cc5cccnc5)C[C@@H]34)cc2)cc1,–,·,·,–,–
N#CC(C#N)=Cc1ccc(N2CCOCC2)cc1,–,–,–,–,–
C/C=C(\C)C(=O)N[C@@H](c1ccccc1)[C@@H](O)C(=O)O[C@H]1C[C@@]2(O)[C@@H](OC(=O)c3ccccc3)C3[C@](C)(C(=O)[C@H](O)C(=C1C)C2(C)C)[C@@H](O)C[C@H]1OC[C@@]31OC(C)=O (stereo partly specified),57,–,·,·,–
CN(C)c1ccc(/C=C/C=C/c2sc3ccccc3[n+]2C)cc1,–,–,?,84,–
COc1ccc(CNCCc2c[nH]c3ccccc23)c(OC)c1C,–,–,71,–,–
COc1cccc(CNCCc2c[nH]c3ccccc23)c1,–,–,–,–,–
CCOP(=O)(CCP(=O)(OCC)OCC)OCC.C[CH2][Sn]([Cl])([Cl])[CH2]C,–,–,–,93,–
O=C(c1ccc(CNS(=O)(=O)c2ccc(Br)cc2)cc1)N1CCC2(CC1)OCCO2,–,–,·,64,–
CC(=O)O[C@@]12CO[C@@H]1C[C@H](O)[C@@]1(C)C(=O)[C@H](O)C3=C(C)[C@@H](O)C[C@@](O)([C@@H](OC(=O)c4ccccc4)C12)C3(C)C (stereo partly specified),–,–,·,·,–
SMILES,EWS-Fli block,GAA850 FXN act,Env fusion inh,PAX8 reporter,F508del corr
CC[n+]1c(/C=C/N(C)c2ccccc2)sc2ccc(Cl)cc21,·,–,79,·,·
COC(=O)[C@H]1[C@H](CO)[C@H]2Cn3c(ccc(/C=C/c4ccccc4)c3=O)[C@@H]1N2Cc1ccccc1F,–,·,–,–,·
COC(=O)C(O)(c1ccc(NC(=S)NC(=O)c2ccc(Cl)cc2Cl)cc1)C(F)(F)F (stereo unspecified),–,–,·,84,–
Cc1cccc(S(=O)(=O)N2[C@@H]3Cn4c(ccc(-c5cccc(F)c5)c4=O)[C@H]2[C@@H](C(=O)O)[C@@H]3CO)c1,–,·,·,–,–
Cc1cc(-c2ccccc2)cc(-c2ccccc2)[n+]1CCc1ccccc1,–,–,–,85,–
Cc1ccc(N)cc1Cl,–,–,–,–,–
COC(=O)C1=C(c2ccc(OCc3ccccc3)cc2)C[C@@H]2CC[C@H]1N2C(=O)NCCCCc1ccccc1,–,–,–,62,–
C/C=C/c1ccc([C@@H]2[C@@H](CO)N3CCCCN(C(=O)Cc4ccncc4)C[C@H]23)cc1,–,·,·,–,–
C/C=C(\C)C(=O)N[C@@H](c1ccccc1)[C@@H](O)C(=O)O[C@H]1C[C@@]2(O)[C@@H](OC(=O)c3ccccc3)C3[C@](C)(C(=O)[C@H](OC(C)=O)C(=C1C)C2(C)C)[C@@H](O)C[C@H]1OC[C@@]31OC(C)=O (stereo partly specified),58,–,·,·,–
CC(Cc1ccc(O)cc1)NCC(O)c1cc(O)cc(O)c1 (stereo unspecified),–,–,74,–,–
Nc1ccc(Cl)c(Cl)c1,–,–,·,–,12
O=C(Cc1cccnc1)N1CCCCN2[C@H](C1)[C@@H](c1ccc(/C=C/c3ccccc3)cc1)[C@@H]2CO,–,·,·,–,–
N#C/C(=C\c1ccc(O)cc1)C(=O)O (tested in a mixture with another compound),–,–,–,–,11
C=CCn1c(O)c(/C=C2/C=CC=N2)c(=O)[nH]c1=O,–,–,–,–,·
CC=Cc1ccc2n(c1=O)C[C@@H]1[C@@H](CO)[C@H](C(=O)N(C)C)N[C@H]21 (mixture of isomers),–,·,·,–,–
COC(=O)[C@H]1[C@H](CO)[C@H]2Cn3c(ccc(-c4cccc(C(=O)N(C)C)c4)c3=O)[C@@H]1N2CC1CC1,–,·,·,–,–
COc1ccc(C(O)(c2cncnc2)C2CC2)cc1 (stereo unspecified),–,·,–,–,–
C#CCCC[C@@H]1OC(=O)CNC(=O)C([C@@H](C)CC)NC(=O)[C@@H]2CCCN2C(=O)C([C@@H](C)CC)OC(=O)[C@H](Cc2ccccc2)N(C)C(=O)[C@H](C(C)C)NC(=O)C1(C)C (stereo partly specified),–,·,–,–,–
COc1cc2c(c(OC)c1OC)-c1ccc(C(=O)O)cc1[C@@H](NC(C)=O)CC2,–,–,–,–,–
O=C1CNC[C@@H]2[C@@H](c3ccc(Br)cc3)[C@H](CO)N12,–,·,·,–,–
CCC(C)C1NC(=O)C(NC(=O)C(CC(C)C)N(C)C(=O)C2CCCN2C(=O)C(C)O)C(C)OC(=O)C(Cc2ccc(OC)cc2)N(C)C(=O)C2CCCN2C(=O)C(CC(C)C)NC(=O)[C@H](C)C(=O)[C@H](C(C)C)OC(=O)CC1O (stereo partly specified),72,–,83,95,–
CCOc1ccc(-c2cc(C)[n+](CCc3ccc(OC)c(OC)c3)c(-c3ccc(OCC)cc3)c2)cc1,51,–,–,92,–
